Assay outcomes deposited in PubChem by National Center for Advancing Translational Sciences (NCATS).
Hits are enriched below; roughly 1.4% of the tested compounds scored in any of these assays.
ASM inhibitor – human S-ASM enzyme inhibition. P17405. placental ASM, HMU-PC fluorogenic substrate, 60 min. Potency, µM (doses to about 57.5 µM), for inactives: at the top dose activity change, negative = inhibition, usual class: inhibitors. 340,000 compounds, 0.006% hits. AID 504937; further: potency means the concentration at half of the fitted maximal effect
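Steps: dispense placental human ASM, pin compound, wait 10 min at room temperature, add HMU-PC0 substrate at 9 uM final, incubate 60 min at 37 °C, add stop solution raising pH to 10, read fluorescence.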
uPA surface inh – blocks generation of uPA at the cell surface. cell surface uPA generation assay, qHTS. Potency, µM (titrated, usually from 38.3 µM), inactives show at the highest dose activity change, negative = inhibition, actives largely listed as inhibitors. 330,000 compounds, 0.31% hits; active means well fitted inhibition curve with a large enough effect; inconclusive means small, poorly fitted or top-dose-only effect; inactive means no such curve, though single readings can be large or run the other way; tested in mouse RAW 264.7 cells; further: potency means the concentration at half of the fitted maximal effect; on the % scale 0 is the no-effect control and ±100 the full control effect; nearly all actives have a fitted effect of over 55% in size
KCNH2 3.1 block – inhibitors of human KCNH2 3.1 potassium channel isoform. U2OS KCNH2 3.1, thallium flux FluxOr; stronger effect = lower value. activity change, % (tested at about 1.8 µM). 340,000 compounds, 0.95% hits;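 active means maximum activity change below -70%; inconclusive means maximum activity change from -70% to -50%; inactive means maximum activity change above -50%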;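 further: thallium influx rate constant from kinetic fluorescence after stimulation buffer; on the % scale 0 is the no-effect control and ±100 the full control effect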
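Normalized rate constant (relative to positive and negative DMSO controls) derived from a 2 min kinetic fluorescence read after stimulation; U2OS cells expressing the 3.1 isoform via virus at 1.77 x 10^8 /mL.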
p53 reactivator – re-activators of mutant p53; AID 504706; 320,000 compounds, 0.063% hits; H1299 p53-A138V BP100-luciferase reporter, luminescence, 24 h; Potency, µM (top dose mostly 92.2 µM), inactives show at the highest dose activity change, positive = activation, most hits filed as activators; further: potency means the concentration at half of the fitted maximal effect; % of control where 0% means no effect; nearly all actives have a fitted effect of over 45% in size
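H1299 (p53-null), stable ts p53-A138V + BP100-Luc; 1000 cells/well, Opti-MEM/10% FBS; cpd 4 pt, 1:5; 24 h, 37 deg C, 5% CO2; detection reagent 10 min RT; luminescence.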
hERG WT inh – blocks the wildtype human KCNH2 potassium channel; Q12809; U2OS, BacMam KCNH2, thallium flux FluxOr; stronger effect = lower value; activity change, % at 1.84 µM; 340,000 compounds, 0.37% hits; AID 720551;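 active means maximum activity change below -70%; inconclusive means maximum activity change between -70% and -50%; inactive means maximum activity change above -50%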; further: on the % scale 0 is the no-effect control and ±100 the full control effect
Target sequence (Q12809 whole entry, looked up): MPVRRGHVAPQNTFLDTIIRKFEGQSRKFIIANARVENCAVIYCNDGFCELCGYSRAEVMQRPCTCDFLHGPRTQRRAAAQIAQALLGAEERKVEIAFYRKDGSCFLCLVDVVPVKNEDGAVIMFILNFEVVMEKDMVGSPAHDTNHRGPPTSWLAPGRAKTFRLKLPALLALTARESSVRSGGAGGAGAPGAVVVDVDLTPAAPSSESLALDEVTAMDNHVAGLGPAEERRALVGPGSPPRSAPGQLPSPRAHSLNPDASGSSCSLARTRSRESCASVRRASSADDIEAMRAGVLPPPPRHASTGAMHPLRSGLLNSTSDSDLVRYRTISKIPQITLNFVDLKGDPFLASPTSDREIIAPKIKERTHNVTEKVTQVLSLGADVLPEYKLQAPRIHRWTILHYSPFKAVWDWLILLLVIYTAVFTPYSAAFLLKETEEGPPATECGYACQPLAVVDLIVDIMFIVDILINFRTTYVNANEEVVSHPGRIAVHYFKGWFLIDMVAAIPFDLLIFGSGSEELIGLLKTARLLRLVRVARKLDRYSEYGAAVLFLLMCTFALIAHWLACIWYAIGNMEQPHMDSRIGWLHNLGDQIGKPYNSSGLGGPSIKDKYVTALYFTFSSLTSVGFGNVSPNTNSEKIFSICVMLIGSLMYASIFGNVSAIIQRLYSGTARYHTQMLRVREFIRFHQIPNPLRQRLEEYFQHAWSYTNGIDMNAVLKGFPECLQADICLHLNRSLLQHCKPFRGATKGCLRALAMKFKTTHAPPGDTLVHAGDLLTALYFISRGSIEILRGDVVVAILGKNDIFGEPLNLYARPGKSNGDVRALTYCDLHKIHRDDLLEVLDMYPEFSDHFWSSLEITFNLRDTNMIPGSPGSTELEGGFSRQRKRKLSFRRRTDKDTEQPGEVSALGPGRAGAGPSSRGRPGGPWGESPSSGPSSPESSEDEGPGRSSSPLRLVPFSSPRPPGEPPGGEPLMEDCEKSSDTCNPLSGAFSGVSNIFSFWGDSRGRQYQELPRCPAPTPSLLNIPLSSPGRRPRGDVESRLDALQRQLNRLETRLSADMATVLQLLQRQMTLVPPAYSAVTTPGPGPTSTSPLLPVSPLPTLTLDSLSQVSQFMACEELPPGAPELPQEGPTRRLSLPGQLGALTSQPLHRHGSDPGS
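U2OS cells were transduced with wild-type KCNH2 virus (2.03 x 10^8 / mL) for 4 h at room temperature, then cultured overnight at 37 C. Thallium flux was read with FluxOr dye. Rate constants were normalized to DMSO controls.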
MmCpn inh – blocks the Methanococcus maripaludis chaperonin Mm-Cpn; Potency, µM (top dose mostly 76.9 µM), inactives show top-dose activity, negative = inhibition, hits mostly inhibitors; 330,000 compounds, 0.031% hits; purified Mm-Cpn ATPase, ADP Transcreener TR-FRET; AID 504842; further: potency means the concentration at half of the fitted maximal effect; on the % scale 0 is the no-effect control and ±100 the full control effect; nearly all actives have a fitted effect of over 80% in size
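Quantitative HTS used 25 nM Mm-CPN and 10 uM ATP in magnesium/KCl Tris buffer, pH 7.4, with 1 mM DTT. Hydrolysis ran 30 min at 37°C; ADP was read by HTRF.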
* marks the source's active call; other numbers are inactive results; ? = inconclusive; nt = no result given; [ ] = dose if it differs, or a comment. Unless noted, the call rests on the fitted dose curve; in most records, active means well fitted curve in the direction sought with a large enough effect; inconclusive means small, poorly fitted or top-dose-only effect, or another doubt; inactive means no such curve, though single readings can be large; an effect the other way counts as inactive or inconclusive.

SMILES | ASM inhibitor | uPA surface inh | KCNH2 3.1 block | p53 reactivator | hERG WT inh | MmCpn inh
O=C(CCN1C(=O)/C(=C/c2ccccc2F)SC1=S)Nc1cccnc1 | 20% | 2% | -107* | nt | -34 | -5%
Cc1ccc2c(c1)C(=O)C(=O)N2Cc1ccc(Cl)cc1 | 0% | ? | 9 | 9% | -3 | -1%
CSc1ccc(/C=N/NC(=O)CN2CCN(Cc3ccc(C)cc3)CC2)cc1 | 3% | -1% | -113* | 1% | -47 | 0%
COc1ccc(C2C(C#N)=C(N)Nc3nc4ccccc4n32)cc1 (stereo not given) | 11% | 1% | 11 | 14% | -113* | 3%
CC(=O)c1ccc(NC(=O)C2CC(c3ccc(F)cc3)=NO2)cc1 (stereo not given) | -2% | nt | -97* | ? | -5 | -5%
CCN(CC(=O)NCC1CCCO1)S(=O)(=O)c1ccc(Cl)cc1 (stereo not given) | 2% | 2% | 1 | -9% | -80* | -6%
Cc1ccc2nc3n(c(=O)c2c1)-c1ncccc1C(=O)NC3Cc1ccccc1 (stereo not given) | nt | nt | 4 | nt | -7 | nt
O=C(CN1CCN(S(=O)(=O)c2ccc(Br)s2)CC1)N1CCCCC1 | -1% | 0% | 13 | -9% | -227* | -21%
COc1cccc(/C=N/NC(=O)c2cc3c(OC)ccc(OC)c3[nH]2)c1O | -3% | 6.3µM* | -2 | 4% | 20 | 1%
O=C1Nc2ccccc2N(O)N1c1ccc(Cl)c(Cl)c1 | -4% | 0% | 2 | -4% | 6 | 4%
O=C(C(=O)N(Cc1ccccc1)Cc1ccccc1)c1c(-c2ccccc2)[nH]c2ccccc12 | -18% | -6% | -31 | nt | -7 | nt
COC(=O)CSc1nnc(Cc2ccccc2)n1-c1ccc(C)cc1 | 3% | 1% | -98* | 24% | -3 | 1%
CCn1c(=O)cc(SCC(=O)NCc2ccccn2)c2ccccc21 | -1% | nt | -184* | -3% | 4 | 0%
COc1ccc(CN(C)CC(O)COC(c2ccc(OC)cc2)c2ccc(OC)cc2)cc1 (stereo not given) | -5% | -8% | -113* | 4% | ? | 2%
O=C(Nc1ccccc1O)c1ccccc1O | 0% | -13% | 4 | 13% | 2 | 1%
CCOCC(=O)N1CCN(c2ccc([N+](=O)[O-])cc2)CC1 | -4% | 10% | -73* | -9% | -95* | 0%
Cc1ccc(C(=O)N/C(=C\c2ccc(-c3ccc(Cl)cc3)o2)C(=O)NCCCN(C)C)cc1 | 86% | 23% | ? | -11% | -83* | -2%
COC(=O)c1[nH]c2ccc(Br)cc2c1NC(=O)C(C)N1CCN(C2CCCCC2)CC1 (stereo not given) | -5% | 0% | -70* | 13% | -72* | 0%
COc1ccc(C(CNC(=O)c2ccc(S(=O)(=O)N3CC(C)CC(C)C3)cc2)N(C)C)cc1 (stereo not given) | -1% | ? | -11 | -12% | -83* | 1%
Cc1ccc(S(=O)(=O)NCC(=O)N(CC(=O)NCC2CCCO2)Cc2ccccc2Cl)cc1 (stereo not given) | 0% | 8% | 5 | -3% | -233* | 3%
CC(=O)NC(c1cc(Cl)c2cccnc2c1O)C(C)C (stereo not given) | 0% | 3.2µM* | nt | 27% | nt | 2%
Cc1ccc(OCCN2CCN(c3ncnc4sc(C)c(C)c34)CC2)cc1 | -4% | -13% | -79* | -6% | -3 | 0%
CCOc1ccc(CNc2ccc3c(c2)ncn3C(C)(C)C)cc1 | 1% | -14% | -110* | 11% | 24 | -7%
O=C(COc1ccccc1[N+](=O)[O-])Nc1ccc(NC(=O)c2cc3ccccc3o2)cc1 | -6% | 4% | -119* | -2% | -4 | -2%
CNC(=S)N1CCC(Cc2ccccc2)CC1 | 1% | 3% | -6 | -8% | -29 | 0%
SMILES | ASM inhibitor | uPA surface inh | KCNH2 3.1 block | p53 reactivator | hERG WT inh | MmCpn inh
CCc1ccccc1-n1ncc(C(=O)Nc2ccccc2OC)c1C | 0% | 7% | -14 | nt | 4 | 1%
Nc1nc(N2CCN(C(=O)c3ccco3)CC2)nc2ccccc12 | 94% | -1% | 1 | ? | 8 | 1%
Fc1ccc(OCCCCCN2CCCC2)cc1 | 0% | -3% | -98* | 7% | 9 | -3%
Cc1cc(C)c(C(=O)CN2C(=O)C(=O)N(C3CCCC3)C2=O)cc1C | -12% | 7% | -35 | 13% | -6 | 1%
CC(C)(C)OC(=O)N1CCC(NC(=O)c2nc[nH]c2C(=O)N2CCc3ccccc3C2)CC1 | 3% | 8% | 0 | -2% | 6 | -2%
COc1cc2c(c(OC)c1OC)C(c1ccc(C)cc1)CC(=O)O2 (stereo not given) | 6% | -14% | -2 | -3% | 3 | 2%
Cn1c2ccccc2c(=O)c2cc(C#Cc3cccc(N)c3)ccc21 | 42% | ? | -5 | 29% | 19 | -17%
Cc1cccc(N(Cc2cc(=O)[nH]c3ccccc23)C(=O)CCl)c1 | -2% | 7.1µM* | 7 | -15% | 24 | -14%
S=C1NCN(C2CCCCC2)CN1c1ccccc1 | 2% | -22% | -96* | -1% | -3 | 2%
CN(C)C(=O)CSc1nc2ccccc2n1Cc1ccccc1 | 0% | 2% | 18 | -8% | 7 | -2%
COc1ccc(-c2csc(NC(=O)c3ccc(S(=O)(=O)N4CCc5ccccc5C4)cc3)n2)c(OC)c1 | 1% | -1% | -37 | 0% | 0 | 50µM*
Cc1ccc(C)c(CNS(=O)(=O)c2c(C(=O)N3CCCC3)c(C)n(C)c2C)c1 | 6% | 4% | 13 | 2% | 5 | -1%
COc1cccc(CSC(C(=O)O)c2ccccc2)c1 (stereo not given) | nt | nt | -2 | nt | -3 | nt
O=C(CN1CCN(c2cccc(C(F)(F)F)c2)CC1)NCc1ccccc1 | -5% | 0% | -9 | nt | -24 | 2%
N#Cc1ccccc1-c1csc(N2CCC(C(N)=O)CC2)n1 | nt | nt | nt | nt | nt | -3%
O=C(N/N=C\c1ccc(CN(Cc2ccc(Cl)cc2)S(=O)(=O)c2ccccc2)o1)C(=O)Nc1ccc(F)cc1 | -1% | 1% | -75* | 5% | -48 | 1%
CCOc1ccc(CN(C)CC(O)COC(c2ccc(OC)cc2)c2ccc(OC)cc2)cc1 (stereo not given) | -1%[11.5 µM] | -2% | -93* | 5% | -85* | -1%
Cc1ccccc1N1CCN(Cc2c[nH]c3ccccc23)CC1 | 2% | -17% | -85* | -1% | 21 | 2%
CCOC(=O)N1CCC(NCCNC(=O)c2cccc(F)c2)CC1 | 8% | 9% | nt | -3% | nt | -2%
COc1ccc(-c2cc(C(=O)N/N=C(\C)c3cccnc3)c3ccccc3n2)cc1 | 84% | 8.9µM* | 11 | 8% | 1 | 0%
